# Data taken from PubChem BioAssay (NCATS).
# Results filed as inconclusive are left out. Where a call stands in place of a potency, no number is given. Calls of active or inactive are those of the source. Calls come from the whole dose curve; as a rule, active = well fitted inhibition curve with a large enough effect; inconclusive = small, poorly fitted or top-dose-only effect; inactive = no such curve, though single readings can be large or run the other way.
# Assay: BET inhibitor-based combinations targeting novel dependencies in MECOM-rearranged (r) AML: OCI-AML3 cell line (AID 2202232); note: nearly all actives have a fitted effect of over 35% in size
# Conditions: CellTiter-Glo luminescence, 48 h; Potency: OCI-AML3 viability; series mostly up to 46 µM
# Excerpt: Ecotropic viral insertion site 1 (EVI1) is located on chromosome 3q26.2 as part of the MECOM (MDS and EVI1 complex) locus. Under normal hematopoiesis, EVI1 is a regulator of hematopoietic stem cell maintenance and self-renewal and EVI1 levels decrease as the cells differentiate. In approximately 5-10% of de novo acute myeloid leukemia (AML) EVI1 is aberrantly expressed, including Chromosomal inv(3)(q21;q26.2) or t(3;3)(q21;q26.2) alterations (MECOM-r) that account for about 50% of AML with EVI1 overexpression 31. AMLs with high levels of EVI1 have a poor prognosis and an overall survival time averaging between 10-14 months. EVI1 overexpression confers resistance in leukemia cells, highlighting the need to develop new targeted therapies for EVI1 overexpressing AMLs.
# Here, we performed an unbiased chemical drug screening by evaluating the single agent activity of a collection of 2,480 oncology-focused, approved and investigational drugs (NCATS Mechanism Interrogation Plates, MIPE v5.0) against a panel of seven AML cell lines. These included four MECOM-r cell-lines (AML-191, AML-194, UCSD-AML1 and HNT-34) and three non-MECOM-r AMLs (MV4-11, OCI-AML3 and SET-2). Exploiting the mechanistic redundancy built in the library, we identified target-level sensitivities in MECOM-r AML cells and relative activity as compared to other AML subtypes.
# A collection of 2480 mechanistically annotated dugs (MIPE v5.0) was used to screen four 3q26.2 rearranged AML cell lines and three non-3q26.2 rearranged AML cell lines. This library purposely exploits redundancy by including multiple inhibitors of key onco-targets, while simultaneously encompassing mechanistic diversity, targeting more than 800 distinct mechanisms of action. Briefly, cells were seeded in 5 uL of growth media using a Multidrop Combi dispenser into 1536 well white polystyrene tissue culture treated plates (Corning) at a density of 500cells/well. For each cell-line, for each of the 2480 drugs in MIPE v5.0 library, an 11-point dose curve was generated via a 1536 pin-tool. Plates were incubated for 48 hr at standard incubator conditions, covered by a stainless steel gasketed lid to prevent evaporation. Cell viability was determined by luminescence based, Cell Titer Glo assay (Promega). In detail, 3 uL of Cell Titer Glo were added to each well and plates were incubated at room temperature for 15 min with a stainless-steel lid in place. Luminescence readings were taken using a Viewlux (PerkinElmer) with a 2 s exposure time per plate. Compound dose-response curves were normalized to DMSO and empty well controls on each plate. Quantitative drug activity data from dose-response curves was determined utilizing area Under the Curve (AUC) and Z-transformed AUC (Z-AUC, a mean-centering transformation applied to each individual cell-line screened).
# Potency is the fitted concentration of half-maximal effect.
row,Structure (SMILES),Potency
1,C[C@@H](CN1CC(=O)NC(=O)C1)N1CC(=O)NC(=O)C1,18.6 µM (active)
2,CN1CCN(CCCN2c3ccccc3Sc3ccc(C(F)(F)F)cc32)CC1,16.6 µM (active)
3,CCOC(=O)C1=C[C@@H](OC(CC)CC)[C@H](NC(C)=O)[C@@H](N)C1,inactive
4,O=C(/C=C/c1ccc(O)cc1)c1ccc(O)cc1O,14.8 µM (active)
5,C=CC(=O)Nc1cccc(Oc2nc(Nc3ccc(N4CCN(C)CC4)cc3OC)ncc2Cl)c1,10.5 µM (active)
6,Cc1cc(=O)oc2cc(O)ccc12,inactive
7,O=C(Nc1ccc(S(=O)(=O)N2CCOCC2)cc1)c1cc(Cl)ccc1NS(=O)(=O)c1ccc(Cl)s1,inactive
8,CC1(C)[C@@H](O)CC[C@]2(C)[C@H]3C(=O)C=C4[C@@H]5C[C@@](C)(C(=O)O)CC[C@]5(C)CC[C@@]4(C)[C@]3(C)CC[C@@H]12,inactive
9,CC(C)NCC(O)COc1ccc(CCOCC2CC2)cc1 (stereo not given),inactive
10,O=c1ccn([C@@H]2O[C@H](CO)[C@@H](O)[C@H]2O)c(=O)[nH]1,inactive
11,Cn1cnc2c(F)c(Nc3ccc(Br)cc3Cl)c(C(=O)NOCCO)cc21,0.0295 µM (active)
12,Nc1nccc(Oc2ccc(NC(=O)c3c[nH]cc(-c4ccc(F)cc4)c3=O)cc2F)c1Cl,20.9 µM (active)
13,O=C1NC(=O)C(c2cnc3ccccn23)=C1c1cn2c3c(cc(F)cc13)CN(C(=O)N1CCCCC1)CC2,2.95 µM (active)
14,NS(=O)(=O)c1cc(Cl)c(Cl)c(S(N)(=O)=O)c1,inactive
15,O=C(O)CCCCCC(=O)NN=C1CCCC1,inactive
16,Cc1ccc(C(C)(O)c2nc3ccccc3s2)c(C)c1 (stereo not given),inactive
17,CC1=C[C@@H]2[C@@H]([C@@H](O)C[C@@]3(C)[C@H]2C[C@@H](C)[C@]3(O)C(=O)CO)[C@@]2(C)Cc3cnn(-c4ccccc4)c3C=C12,18.6 µM (active)
18,O=C1c2ccccc2-[n+]2ccc3c([nH]c4ccccc43)c21,1.86 µM (active)
19,Cc1nc(NC(=O)N2CCCC2C(N)=O)sc1-c1ccnc(C(C)(C)C(F)(F)F)c1 (stereo not given),2.63 µM (active)
20,CN1C(=O)C(Cc2c[nH]c3ccccc23)NC1=S (stereo not given),inactive

row,Structure (SMILES),Potency
1,O=C(O)CCNc1cc(N2CCc3ccccc3CC2)nc(-c2ccccn2)n1,inactive
2,C1Cc2[nH]nc(-c3nn[nH]n3)c2C1,inactive
3,COc1ccc(-c2c(C)nn3c(NCCN4CCOCC4)cc(C)nc23)cc1OC,inactive
4,NC[C@H]1O[C@H](O[C@@H]2[C@@H](O)[C@@H](O[C@H]3O[C@H](CO)[C@@H](O)[C@H](N)[C@@H]3O)[C@H](N)C[C@@H]2N)[C@H](O)[C@@H](O)[C@H]1O,inactive
5,N#Cc1ccc(C2CCCc3cncn32)cc1 (stereo not given),inactive
6,COc1c(C)c2c(c(O)c1C/C=C(\C)CCC(=O)OCCN1CCOCC1)C(=O)OC2,1.32 µM (active)
7,COc1ccc(CCC(=O)Nc2nc3ccc(Cl)cc3s2)cc1OC,inactive
8,O=C(Nc1ncc(-c2cc(C(F)F)nn2-c2c(Cl)cccc2Cl)s1)C1CC1,0.833 µM (active)
9,O=C(c1ccc(NS(=O)(=O)c2cccc3cccnc23)cc1)N1CCN(CC2CC2)CC1,inactive
10,Cc1sc2c(c1C)C(c1ccc(Cl)cc1)=N[C@@H](CC(=O)Nc1ccc(OCCOCCOCCOCCNc3cccc4c3C(=O)N(C3CCC(=O)NC3=O)C4=O)cc1)c1nnc(C)n1-2 (stereo not given in full),0.0332 µM (active)
11,C[C@]12CC[C@H](O)CC1=CCC1C2CC[C@]2(C)C(n3cnc4ccccc43)=CCC12 (stereo not given in full),inactive
12,O=C1[C@H](CC[C@H](O)c2ccc(F)cc2)[C@@H](c2ccc(O)cc2)N1c1ccc(F)cc1,20.9 µM (active)
13,C[Se]CCC(N)C(=O)O (stereo not given),inactive
14,Nc1nc2c(c(=O)[nH]1)N(C=O)[C@H](CNc1ccc(C(=O)N[C@@H](CCC(=O)O)C(=O)O)cc1)CN2,inactive
15,O=C1Nc2ccc(I)cc2/C1=C/c1cc(Br)c(O)c(Br)c1,inactive
16,CC(C)(C)C(=O)Oc1ccc(S(=O)(=O)Nc2ccccc2C(=O)NCC(=O)O)cc1,inactive
17,CO[C@@H](C)Cn1c(=O)n(C)c2cnc3ccc(-c4cncc(C(C)(C)O)c4)cc3c21,1.18 µM (active)
18,Cc1cc(Cl)ccc1OCCCC(=O)NO,20.9 µM (active)
19,CC1COC2(CCN(c3nc(=O)c4cc(C(F)(F)F)cc([N+](=O)[O-])c4s3)CC2)O1 (stereo not given),inactive
20,CC(=O)N1CCN(c2ccc(OC[C@H]3CO[C@](Cn4ccnc4)(c4ccc(Cl)cc4Cl)O3)cc2)CC1,inactive
